Sampled rows, rich in hits. Any-hit rate of the full collection: about 6.2%.
RORg inh = ROR gamma (mouse) transcription inhibition. Drosophila S2 Gal4-RORgamma UAS-luciferase reporter, 20 h. Potency, µM (top dose mostly 53.6 µM), for inactives: at the highest dose activity change, negative = inhibition, usual class: inhibitors. 310,000 tested, 5.4% active. AID 2551; also: nearly all actives have a fitted effect of over 60% in size
Target sequence (P51450 whole entry, looked up, the tested form may be a part): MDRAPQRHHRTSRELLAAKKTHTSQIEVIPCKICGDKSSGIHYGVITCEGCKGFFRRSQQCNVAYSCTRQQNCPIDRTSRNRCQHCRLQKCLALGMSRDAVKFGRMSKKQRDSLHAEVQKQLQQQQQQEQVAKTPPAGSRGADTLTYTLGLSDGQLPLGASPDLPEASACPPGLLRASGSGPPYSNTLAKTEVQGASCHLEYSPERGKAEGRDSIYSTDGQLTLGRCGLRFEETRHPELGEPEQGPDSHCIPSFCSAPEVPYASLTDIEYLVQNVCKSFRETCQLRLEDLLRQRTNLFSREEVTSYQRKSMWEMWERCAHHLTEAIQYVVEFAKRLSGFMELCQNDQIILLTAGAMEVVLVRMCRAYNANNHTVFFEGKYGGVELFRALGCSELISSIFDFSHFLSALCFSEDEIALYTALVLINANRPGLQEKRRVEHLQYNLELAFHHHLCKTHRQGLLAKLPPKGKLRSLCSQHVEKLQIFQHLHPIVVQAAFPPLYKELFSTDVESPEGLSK
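Drosophila Schneider cells stably carrying a metallothionein-driven Gal4 DBD–ROR gamma fusion and a UAS-Photinus luciferase reporter were exposed to compound for 1 hr, then induced with copper sulfate (700 uM final) for 20 hr at ambient temperature before luminescence reading.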
VP16 counter = Gal4-VP16 reporter inhibition counter-screen; Drosophila S2 Gal4-VP16 UAS-luciferase, luminescence, 20 h; 310,000 tested, 3.5% active; Potency, µM (titrated, usually from 53.6 µM), for inactives: at the top dose activity, negative = inhibition, actives largely listed as inhibitors;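 also: Gal4-VP16 expression switched on by copper sulfate through the metallothionein promoter; nearly all actives have a fitted effect of over 50% in size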
Luc counter = blocks Kinase-Glo luciferase, a counter-screen artifact. Q27757. Kinase-Glo luciferase, ATP luminescence, 8 min. Potency, µM (doses to about 38.3 µM), for the others: top-dose activity change, negative = inhibition, actives largely listed as inhibitors. 200,000 tested, 0.28% active. AID 1379; also: nearly all actives have a fitted effect of over 60% in size
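Kinase-Glo luciferase light output from ATP and luciferin was measured with 10 uM ATP, within the enzyme's linear range. Buffer: 50 mM imidazole pH 7.2, 50 mM KCl, 7 mM MgCl2, 0.01% Tween 20, 0.05% BSA; luminescence read after 8 min at ambient temperature.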
Numbers without * were called inactive; [ ] = another dose, or the depositor's remark. Calls follow the shape of the dose curve; as a rule, active = well fitted curve in the direction sought with a large enough effect; inconclusive = small, poorly fitted or top-dose-only effect, or another doubt; inactive = no such curve, though single readings can be large; an effect the other way counts as inactive or inconclusive. % is scaled to controls: 0 for no effect and ±100 for the full control effect; potency is read from the fitted curve at half-maximal effect.

What do the screens show for `Nc1nc(-c2ccccc2)c(-c2ccccc2)s1`?
RORg inh: -27.1%; VP16 counter: -0.7%; Luc counter: 4.2%

What do the screens show for `COc1ccc(/C=C2\C(=O)NC(=S)N2C(=O)c2ccc(F)cc2)cc1`?
RORg inh: 8.91µM*; VP16 counter: 11.2µM*; Luc counter: 1.8%

Results for S=C(NCc1ccc(Cl)cc1)Nc1ccncc1 ?
RORg inh: inconclusive; VP16 counter: 7.08µM*

What do the screens show for `CNC(=O)c1[nH]cnc1C(=O)Nc1ccccn1`?
RORg inh: -27.7%; VP16 counter: -15.3%; Luc counter: -5.8%

Results for COc1ccc(OC(C)c2nnc(N)s2)cc1 (stereo not given) ?
RORg inh: 15.0%; VP16 counter: 7.4%; Luc counter: -0.7%

Results for CCOc1ccc(C(CCc2ccccc2)NC(=O)c2ccccc2OC)cc1OCC (stereo not given) ?
RORg inh: 7.94µM*; VP16 counter: inconclusive; Luc counter: 3.8%

Results for Cc1cccc2c1NC(=O)/C2=C\C(=O)c1cccs1 ?
RORg inh: 7.08µM*; VP16 counter: inconclusive; Luc counter: -4.1%

Results for O=C(/C=C/c1ccc2c(c1)OCO2)N1CCN(c2n[nH]c(=O)[nH]c2=O)CC1 ?
RORg inh: -4.3%; VP16 counter: 5.1%

Results for COc1ccc(-n2c(=O)c(C)nc3cnc(N(C)C)nc32)cc1 ?
RORg inh: 12.4%; VP16 counter: -4.1%; Luc counter: 1.3%

Results for CN(C)C(=O)CSc1nnc([C@H](Cc2c[nH]c3ccccc23)NC(=O)OC(C)(C)C)o1 ?
RORg inh: 37.6%; VP16 counter: 8.1%; Luc counter: -4.2%

What do the screens show for `CCCCC(=O)OCc1nc2ccccc2s1`?
RORg inh: inconclusive; VP16 counter: 5.2%; Luc counter: -3.5%

How did CC(C)Cn1c(CN(C)Cc2ccccc2)nc2c1c(=O)n(C)c(=O)n2C do in these assays?
RORg inh: 57.3%; VP16 counter: -17.1%; Luc counter: 4.5%

What do the screens show for `CCC(C)(C)NC(=O)C(c1ccc(C)cc1)N(Cc1ccco1)C(=O)CCC(=O)Nc1nccs1` (stereo not given)?
RORg inh: -6.8%; VP16 counter: -7.0%; Luc counter: -3.3%

Results for C[C@H](NC[C@H](O)CP(=O)(O)Cc1ccccc1)c1ccc(Cl)c(Cl)c1 ?
RORg inh: 5.7%; VP16 counter: 1.9%; Luc counter: 2.5%

How did COC(=O)CNC(=O)C1CC(=O)N(CCc2ccc(F)cc2)C1 (stereo not given) do in these assays?
RORg inh: 3.0%; VP16 counter: 1.3%

What do the screens show for `CCOCCCNCc1cn(-c2ccc(F)cc2F)nc1-c1ccccc1C`?
RORg inh: -35.9%; VP16 counter: -3.9%; Luc counter: 5.3%

How did COCCCn1c(=S)[nH]c2ncccc2c1=O do in these assays?
RORg inh: 11.2µM*; VP16 counter: -24.7%; Luc counter: -2.0%

What do the screens show for `COCCn1c(C)cc(C(=O)CSc2n[nH]c(N)n2)c1C`?
RORg inh: 35.9%; VP16 counter: -8.7%; Luc counter: -6.0%

Results for CCCn1c(NC(=S)Nc2ccccc2)nc2ccccc21 ?
RORg inh: 1µM*; VP16 counter: 1.12µM*; Luc counter: -1.5%

How did COc1ccccc1N1C(=O)CC(Sc2nc(C)cc(C)n2)C1=O (stereo not given) do in these assays?
RORg inh: 11.2µM*; VP16 counter: -19.2%; Luc counter: 2.9%

Results for CC(C)c1ccccc1-n1c(SCC(=O)c2ccc3c(c2)NC(=O)CO3)nc2ccccc2c1=O ?
RORg inh: 2.82µM*; VP16 counter: 6.9%; Luc counter: 0.5%

Results for CCc1ccc(-n2cc(-c3ccc(F)cc3)[n+]3c2SCCC3)cc1 ?
RORg inh: -33.3%; VP16 counter: inconclusive; Luc counter: -0.3%

What do the screens show for `COc1ccc(OC)c(S(=O)(=O)N2CCC(C(=O)Nc3ccc(C)c(C)c3)CC2)c1`?
RORg inh: 21.6%; VP16 counter: -11.8%; Luc counter: -2.8%

How did COc1ccc([C@H]2C=C3CN(C(=O)OC(C)(C)C)S(=O)(=O)[C@H]3C[C@H]2OC(=O)c2cccs2)cc1 do in these assays?
RORg inh: -11.6%; VP16 counter: 5.4%

How did COc1cccc(NC(=O)c2nc(SC)ncc2Cl)c1 do in these assays?
RORg inh: 40.1%; VP16 counter: 15.6%

How did CC1(OC(=O)c2cnc3ccccc3n2)C(=O)C=C2C=C3CCCN3C=C2C1=O (stereo not given) do in these assays?
Luc counter: -10.6%[7.66 µM]

What do the screens show for `COc1ccccc1N1CCN(C2CCCN(C(=O)CCc3ccccn3)C2)CC1` (stereo not given)?
RORg inh: 0.5%; VP16 counter: 5.4%

Results for Cc1ccc(NC(=S)NCCc2ccc(F)cc2)c(C)c1 ?
RORg inh: 4.47µM*; VP16 counter: 5.01µM*; Luc counter: 1.7%

How did COc1ccc(CNc2cc(NCCCO)c([N+](=O)[O-])c3nonc23)cc1 do in these assays?
RORg inh: -13.0%; VP16 counter: inconclusive; Luc counter: 1.7%

Results for Cc1ccc(-c2cc(C(=O)N3CCCCC3)c3ccccc3n2)cc1C ?
RORg inh: 24.6%; VP16 counter: inconclusive

Results for COc1cc(/C=C2\COC/C(=C\c3cc(OC)c(OC)c(OC)c3)C2=O)cc(OC)c1OC ?
RORg inh: 3.16µM*; VP16 counter: 5.01µM*

What do the screens show for `Cc1nc(C)c(C(=O)C2=C(O)C(=O)N(CCCN(C)C)C2c2ccco2)s1` (stereo not given)?
RORg inh: 3.0%; VP16 counter: -2.1%; Luc counter: -4.0%

What do the screens show for `O=c1c(N2CCOCC2)c(N2CCOCC2)c1=O`?
RORg inh: 29.6%; VP16 counter: -0.6%

What do the screens show for `O=C(O)c1ccccc1/C=N/n1c(C2CCCCC2)n[nH]c1=S`?
RORg inh: -17.3%; VP16 counter: -5.1%

Screens deposited in PubChem by National Center for Advancing Translational Sciences (NCATS).
